According to PubChem BioAssay AID463173 (ICCB-Longwood Screening Facility, Harvard Medical School, 2010):
Hit rate of the full screen: of about 52,000 compounds, about 1,700 (3.3%) were called active. Shown is part of a subset that was picked to be rich in actives. Unmarked numbers belong to inactive results. Cut-off read from the data, not from the text of the source: active = survival mostly below about 52% (no sharp cut-off); inactive = mostly above about 56%.

Test system: Wild type
Assay: S. aureus survival, RN4220 and DeltatarO strains – OD600, teichoic acid synthesis inhibitors, primary screen (AID 463173)
Details: S. aureus RN4220 wild type/DeltatarO growth, OD600, 18 h, stronger effect = lower value, screened at 18.75 µg/mL (by protocol)

SMILES | survival
Cc1ccccc1CNC(=O)C1CCN(c2nn3cc(-c4ccc(F)cc4)nc3s2)CC1 | 66%
CC(C)(C)OC(=O)N1CCC(c2nnc(SCc3ccccc3)o2)CC1 | 83%
Cc1ccc2nc(N3CCN(c4ccccc4)CC3)c3nnnn3c2c1 | 78%
CC(C)Sc1ncc(Cl)c(C(=O)Nc2nc3ccc(S(C)(=O)=O)cc3s2)n1 | 112%
CCC(C)NC(=O)c1cc2n(n1)CCCN(Cc1ccc(C)cc1)C2=O (stereo not given) | 88%
CC(CCc1ccccc1)NC(=O)CSc1n[nH]c(-c2ccc(F)cc2)n1 (stereo not given) | 134%
Cc1cc(C)cc(-n2cnc3cc(C(=O)NCCc4ccccc4)ccc32)c1 | 73%
COc1ccc(N2C(=O)CSC23C(=O)N(Cc2ccc(C)cc2)c2ccccc23)cc1Cl (stereo not given) | 135%
Cc1ccc(-n2c(SCC(=O)N3CCc4ccccc43)nc3c([nH]c4ccccc43)c2=O)cc1 | 120%
CCC(=O)N1CCc2cc(Br)cc(S(=O)(=O)N3CCC(C(=O)Nc4cccc(C)c4)CC3)c21 | 94%
CCCCCOc1ccccc1Cn1c(=O)oc2ccc(C)cc21 | 15% (active)
COCCCn1c(SCc2ccccc2F)nc2c(sc3ccccc32)c1=O | 98%
COc1ccc(N2CCN(CC(O)COc3ccc(C)cc3C)CC2)cc1 (stereo not given) | 87%
COc1ccc(-n2nc3cc(C)c(NC(=O)COc4cccc(C)c4)cc3n2)cc1 | 78%
Cc1cccc(NC(=O)c2c(NC(=O)c3ccco3)sc3c2CCC(C)C3)c1 (stereo not given) | 73%
CCCCCCSc1nc(N)c2c3c(sc2n1)CCCC3C (stereo not given) | -2% (active)
COc1cccc(NC(=O)c2ccc(CN3CCN(c4ccccc4)CC3)cc2)c1 | 122%
Cc1cccc(C(=O)n2nc(-c3cccnc3)nc2NCc2ccccc2)c1 | 106%
Cc1ccccc1Cn1c(C)c(CNCCCc2ccccc2)c(C(=O)O)c1C | 98%
CCOc1cc(CNC(=O)C2CCN(c3nc4ccccc4[nH]3)CC2)cc(OCC)c1OCC | -3% (active)
COc1ccc(-c2cc(C(F)(F)F)nc(NCc3ccc(Cl)cc3)n2)cc1 | -3% (active)
COc1ccccc1Nc1ncnc2c1nc1n2CCCCC1 | 133%
CCCCn1c(SCC(=O)N2CCCCCC2)nnc1-c1ccoc1C | 98%
COc1ccc(S(=O)(=O)N2CCN(Cc3ccc4c(c3)OCO4)CC2)cc1OC | 78%

SMILES | survival
COC(=O)c1sc2cccc(F)c2c1S(=O)(=O)Nc1cc(OC)cc(OC)c1 | 0% (active)
Cc1ccc(-n2nc(C(=O)N3CCN(c4cc(C)ccc4C)CC3)c3c4ccccc4n(C)c3c2=O)cc1 | 79%
COc1ccc(CNC(=O)CSc2n[nH]c(-c3ccc(OC)cc3)n2)cc1 | -6% (active)
CCc1ccc2occ(CC(=O)Nc3c(C(=O)c4ccccc4)oc4ccccc34)c2c1 | 104%
COCCCNS(=O)(=O)c1cc(-c2onc(C)c2C)ccc1OC | 111%
Cc1ccc(C(=O)NC(C)C)cc1C | 110%
CCOc1ccccc1NC(=O)Cn1c(=O)ccc2cc(S(=O)(=O)N3CCC(C)CC3)ccc21 | 65%
Cc1ccc2nc(-c3cccc(NC(=O)c4ccc(Br)o4)c3)oc2c1 | 7% (active)
COc1ccc(CC(=O)NCCc2csc(-c3ccc(C(F)(F)F)cc3)n2)cc1 | -6% (active)
Cc1ccc(C)c(N2CCN(c3nc4ccccc4c4nc(-c5cccnc5)nn34)CC2)c1 | 82%
Cc1cc(C)cc(Nc2cc(C(=O)NCc3ccccc3)c3ccccc3n2)c1 | 139%
CCc1ccccc1NC(=O)Cn1cc(S(=O)(=O)N2CCCC2)c(S(=O)(=O)N2CCCC2)c1 | 68%
CCOC(=O)c1cnc2ccc(Cl)cc2c1Nc1ccc(OCC)cc1 | -3% (active)
Cc1ccc(S(=O)(=O)c2c(O)cc(C)c(NS(=O)(=O)c3ccc(Br)cc3)c2C)cc1 | -1% (active)
CCOc1ccccc1NC(=O)CSc1nc(-c2cccs2)cc(C(F)(F)F)n1 | 83%
O=C(NCc1cccc(Cl)c1)c1cnc(N2CCCCC2)c2ccccc12 | 89%
COc1ccc(OC)c2sc(N3CCN(C(=O)c4ccco4)CC3)nc12 | 76%
CCCCNC(=O)CSc1nc2ccccc2nc1Cc1ccc(C)cc1 | 72%
COc1cc(NC(=O)C2CCN(c3cnc4ccccc4n3)CC2)cc(OC)c1OC | -6% (active)
COc1ccc(C(=O)Nc2ccc(C(=O)OCc3cc(=O)n4nc(C5CC5)sc4n3)cc2)cc1 | -3% (active)
Cc1ccc(CSc2nc3ccncc3n2Cc2nc(-c3ccc(Cl)cc3)oc2C)cc1 | 68%
O=C(NCCc1ccccc1)c1ccc2c(c1)N(Cc1ccc(F)cc1Cl)C(=O)CS2 | 67%
O=C(Nc1ccccc1)NC1(C(=O)Nc2ccc(-n3cnnn3)cc2)CCCCC1 | 123%
Cc1cccc(CNC(=O)C2CCN(c3nc4ccc(Cl)cc4[nH]3)CC2)c1 | 79%

SMILES | survival
CC1CCN(S(=O)(=O)c2ccc3c(ccc(=O)n3CC(=O)Nc3ccc(C(C)C)cc3)c2)CC1 | -2% (active)
Cc1nc2sc(C(=O)NCc3ccc(Cl)cc3)c(NC(=O)c3ccccc3)c2c(C)c1C | 86%
Cn1nc(-c2ccc(N3CCCCC3)c(NC(=O)c3ccc(Cl)cc3)c2)c2ccccc2c1=O | 80%
COc1ccc(CCNC(=O)c2ccc3c(c2)N(Cc2ccc(Cl)cc2)C(=O)c2ccccc2S3)cc1OC | 55%
Cc1cccc(N2CCN(C(=O)c3cn(CC(C)C)c(=O)c4c3c3ccccc3n4C)CC2)c1C | 89%
CC1CCCCN1S(=O)(=O)c1ccc(NC(=O)C2COc3ccccc3O2)cc1 (stereo not given) | 125%
CS(=O)(=O)c1ccc(-c2nnc(NC(=O)c3ccc4c(c3)OCCO4)o2)cc1 | 75%
COc1ccc(-c2nc3ccccc3n3c(-c4ccc(OC)cc4)c4c(=O)n(C)c(=O)n(C)c4c23)cc1 | 75%
Cc1ccc(C(=O)Nc2sc3c(c2C(=O)NCc2ccco2)CCC(C(C)(C)C)C3)cc1 (stereo not given) | 70%
COc1cccc(C(=O)N(Cc2nc(-c3ccc(Cl)cc3)no2)C(C)C)c1OC | 46%
CCOC(=O)c1nc(Nc2cccc(C)c2)c2ccccc2n1 | 83%
O=C(c1ccco1)n1nc(-c2ccc(Cl)cc2)nc1NCc1ccc(F)cc1 | 70%
COc1ccccc1CNC(=O)c1cc2c(-c3ccc(Cl)cc3)nn(C)c2s1 | 151%
CC1CCc2onc(C(=O)N3CCN(c4ccccc4)CC3)c2C1 (stereo not given) | 121%
O=C(NCc1ccccc1)c1nc[nH]c1C(=O)NCc1ccccc1 | 123%
CCc1ccc(C2NC(=O)c3[nH]nc(-c4cccc(OC)c4)c32)cc1 (stereo not given) | 74%
CCn1nnc2cc(C(=O)Nc3ccc(C)c(Cl)c3)ccc21 | 53%
CCc1nn(CC(=O)Nc2ccc(C)c(F)c2)c(=O)c2cc3cc(C)ccc3n12 | 109%
CCc1ccc(NC(=O)C(CC)n2nnc(C(=O)OC)c2C(=O)OC)cc1 (stereo not given) | -1% (active)
O=C1CC(c2ccccc2)Sc2ccccc2N1Cc1ccccc1F (stereo not given) | 96%
C=CCc1c(C)nc(SC)[nH]c1=O | 114%
COc1ccccc1CN1CCNC(=O)C1=O | 77%
O=C(CCS(=O)(=O)c1ccccc1)N(Cc1cccnc1)c1nc2ccc(F)cc2s1 | 124%
COCCNC(=O)c1cc(-c2cccc(Cl)c2)on1 | 136%

SMILES | survival
Cc1ccc(NC(=O)C(Cc2ccccc2)n2cccc2)cc1C (stereo not given) | 13% (active)
O=C(CSCc1cccc(F)c1)NCc1ccccc1 | 85%
CCCCCOc1ccc(/C=C/C(=O)Nc2sc(C(C)=O)c(C)c2C(=O)OCC)cc1OC | 76%
COc1ccc(-n2ncc3c2ncn2nc(-c4ccc(Cl)cc4Cl)nc32)cc1 | 92%
Cc1ccc(CN2c3ccccc3-c3nc(SCC(=O)Nc4c(C)cc(C)cc4C)ncc3S2(=O)=O)cc1 | 133%
CCn1ccc2cc(S(=O)(=O)N3CCC(C(=O)NCc4ccc(OC)cc4)CC3)ccc21 | -3% (active)
CCN(Cc1ccccc1)S(=O)(=O)c1ccc(F)c(C(=O)Nc2ccc(C(C)C)cc2)c1 | 95%
Cc1ccc(Sc2ccc(N3CCCC(C(=O)Nc4ccc(F)cc4)C3)nn2)cc1 (stereo not given) | 60%
Cc1ccc(-n2nc(C)c3c(C)cc(=O)n(CC(=O)NC(C)c4ccccc4)c32)cc1 (stereo not given) | 143%
Cc1ccc(CSc2nc(-c3ccc(C(C)(C)C)cc3)nc3cc(=O)[nH]n23)cc1 | 113%
Cc1cccc(-c2nc(N3CCN(c4ccc(F)cc4)CC3)c3ccccc3n2)c1 | 64%
O=C(CSCc1ccccc1Cl)NCc1ccc(Cl)c(Cl)c1 | 148%
O=C(NCCc1nc2ccccc2n1Cc1ccccc1F)c1ccc(F)cc1 | 82%
COCCNC(=S)N1CCC(c2nc(-c3ccc(N(C)C)cc3)no2)CC1 | 107%
Cc1ccc(C)c(N2CCN(C(=O)C3CCC(CNS(=O)(=O)c4ccc(Br)s4)CC3)CC2)c1 (stereo not given) | 76%
CCOc1ccc(CNC(=O)c2ccccc2NC(=O)c2nsc3ccccc23)cc1 | -6% (active)
CCN1CCC(N(Cc2cccc(OC)c2)C(=O)Nc2ccc(C)cc2Cl)CC1 | 53%
CCOc1ccccc1NC(=O)CN1c2ccccc2S(=O)(=O)c2ccccc21 | 10% (active)
N#CC1=C(N)SC(N)=C(C#N)C1c1cc2c(cc1Cl)OCO2 | 112%
COc1cccc(-c2cc(C(F)(F)F)nc(NCCc3ccc(OC)c(OC)c3)n2)c1 | 25%
Cc1ccc(C)c(NC(=O)CSc2nc3c([nH]c4ccccc43)c(=O)n2-c2ccc(F)cc2)c1 | 0% (active)
COC(=O)c1ccc(NS(=O)(=O)c2ccc3[nH]c4c(c3c2)CCCC4)cc1 | 1% (active)
Cc1ccc(CCNc2nc3ccccc3c3nc(-c4ccccc4)nn23)cc1 | 73%
